Out of some 2,700 compounds screened, about 160 (5.9%) showed an effect of 50% or more. Many of the other results were omitted from the sample, so strong results are more common in it than they were.

This passage reports inhibition results from ChEMBL document CHEMBL5606458, “ASAP - ZIKV NS2B-NS3 protease fluorescence single point” (2024).

The target in this assay is Nonstructural protein 3 (Zika virus) (UniProt A0A024AXB9).
Where [1] appears, read: PRVABC59, Concentration 15.0 uM, Number of replicates 1.0.
Setting [2] is: PRVABC59, Concentration 50.0 uM, Number of replicates 1.0.

Chain of Nonstructural protein 3 (Zika virus) (A0A024AXB9 as listed by the source): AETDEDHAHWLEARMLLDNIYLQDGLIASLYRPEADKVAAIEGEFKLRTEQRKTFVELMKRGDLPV

With `COc1ccc(S(=O)(=O)Nc2ccc(C(=O)O)cc2)cc1`, the inhibition (commonly the drop in the measured response relative to a control, in per cent) by setting is: (PRVABC59, Concentration 49.5 uM, Number of replicates 2.0, Standard deviation 1.0137935505852833 %) 2.03%; (PRVABC59, Concentration 99.01 uM, Number of replicates 2.0, Standard deviation 1.063246976754026 %) 4.7%; (PRVABC59, Concentration 198.0 uM, Number of replicates 2.0, Standard deviation 1.989546367228998 %) 3.61%. Consider `COc1ccc(S(=O)(=O)n2nc(OC(=O)c3ccccc3)cc2N)cc1`, for which the inhibition (PRVABC59, Concentration 49.5 uM, Number of replicates 2.0, Standard deviation 0.018531126353269887 %) turned out to be 99.1%; the inhibition (PRVABC59, Concentration 99.01 uM, Number of replicates 2.0, Standard deviation 0.03874003445206144 %) turned out to be 99.1%; the inhibition (PRVABC59, Concentration 198.0 uM, Number of replicates 2.0, Standard deviation 0.035373681367799316 %) is 99%. Take `COc1ccc(S(=O)(=O)N2CCC(C(=O)Nc3nc4ccccc4s3)CC2)cc1`: the inhibition is, setting by setting: (PRVABC59, Concentration 49.5 uM, Number of replicates 2.0, Standard deviation 3.281212488466362 %) 4.02%; (PRVABC59, Concentration 99.01 uM, Number of replicates 2.0, Standard deviation 0.8753020409515783 %) 5.17%; (PRVABC59, Concentration 198.0 uM, Number of replicates 2.0, Standard deviation 6.6794445217114635 %) 7.79%. Take `CN(Cc1cccc(F)c1F)C(=O)c1cc(Cl)ccc1NS(=O)(=O)c1ccc(Oc2ccccc2Cl)cc1`: the inhibition under setting [1] turned out to be 31.2%.

In the case of `CC(C)CCN(CCC(C)C)C(=O)c1cc(Cl)ccc1NS(=O)(=O)c1ccc(Oc2ccccc2Cl)cc1`, under setting [1], the inhibition is 18.8%. On the same count and under the same terms, the figure for `CS(=O)(=O)c1ccc(O)c(NC(=O)c2cc(Cl)ccc2NS(=O)(=O)c2ccc(Oc3ccccc3Cl)cc2)c1` is 32.3%.

On to `COc1nscc1-c1ccccc1C(=O)Nc1cnn(C)c1`, for which the inhibition reads like this: (PRVABC59, Concentration 49.5 uM, Number of replicates 2.0, Standard deviation 2.0613155081961194 %) -1.46%; (PRVABC59, Concentration 99.01 uM, Number of replicates 2.0, Standard deviation 1.0972097923679232 %) 1.42%; (PRVABC59, Concentration 198.0 uM, Number of replicates 2.0, Standard deviation 0.19246139208887503 %) 3.36%. On to `O=C(Cn1sc2ccccc2c1=O)Nc1cccc(OCc2cn(CC(=O)Nc3ccccc3Oc3ccccc3)nn2)c1`, for which the inhibition is, setting by setting: (PRVABC59, Concentration 49.5 uM, Number of replicates 2.0, Standard deviation 0.019067908615904634 %) 53.7%; (PRVABC59, Concentration 99.01 uM, Number of replicates 2.0, Standard deviation 0.0558469345004512 %) 58.2%; (PRVABC59, Concentration 198.0 uM, Number of replicates 2.0, Standard deviation 0.30102425600760013 %) 69.5%. With `Cc1nccn1-c1ccc(NC(=O)c2cc(Cl)ccc2NS(=O)(=O)c2ccc(Oc3ccccc3Cl)cc2)cc1`, under setting [1], the inhibition came out at 43.8%. Still for that read-out and setting: next, `O=C(Nc1ccc(-n2cccn2)cc1)c1cc(Cl)ccc1NS(=O)(=O)c1ccc(Oc2ccccc2Cl)cc1`: 71.5%.

For the compound `CCN1CCN(c2ccc(NC(=O)c3cc(Cl)ccc3NS(=O)(=O)c3ccc(Oc4ccccc4Cl)cc3)cc2)CC1`, under setting [1], the inhibition worked out at 17.1%. On the same count and under the same terms, next, `O=C(Nc1ccc(-n2ccnc2)cc1)c1cc(Cl)ccc1NS(=O)(=O)c1ccc(Oc2ccccc2Cl)cc1`: 63.6%; `O=C(NCc1cccc(-n2cccn2)c1)c1cc(Cl)ccc1NS(=O)(=O)c1ccc(Oc2ccccc2Cl)cc1`: 33.4%; `CCN(CC)S(=O)(=O)c1ccc(NC(=O)c2cc(Cl)ccc2NS(=O)(=O)c2ccc(Oc3ccccc3Cl)cc2)cc1`: 27.6%.

For the compound `COc1ccc([C@@H](C)NC(=O)C2CCN(c3ccc(C=O)cc3)CC2)cc1OC`, the inhibition (PRVABC59, Concentration 10.0 uM, Number of replicates 1.0) was determined as 22.9%. Turning to `CC(C)(C)[C@H](NC(=O)c1cc(Cl)ccc1NS(=O)(=O)c1ccc(Oc2ccccc2Cl)cc1)c1ccccc1`, the inhibition under setting [1] came to 57.8%. On the same count and under the same terms, next, `C[C@H](NC(=O)c1cc(Cl)ccc1NS(=O)(=O)c1ccc(Oc2ccccc2Cl)cc1)c1cccc(C(F)(F)F)c1`: 39.3%; `O=C(N[C@H](c1ccccc1)C(F)(F)F)c1cc(Cl)ccc1NS(=O)(=O)c1ccc(Oc2ccccc2Cl)cc1`: 60.6%; `C[C@H](NC(=O)c1cc(Cl)ccc1NS(=O)(=O)c1ccc(Oc2ccccc2Cl)cc1)c1ccccc1C(F)(F)F`: 42.7%. Turning to `C[C@@H](CC(C)(C)c1ccccc1)NC(=O)c1cc(Cl)ccc1NS(=O)(=O)c1ccc(Oc2ccccc2Cl)cc1`, under setting [1], the inhibition came to 18.2%. Still for that read-out and setting: next, `O=C(N[C@H](c1ccccc1)[C@@H](O)c1ccccc1)c1cc(Cl)ccc1NS(=O)(=O)c1ccc(Oc2ccccc2Cl)cc1`: 45.7%. For `Cc1cnccc1NC(=O)c1cccc(-n2cnnn2)c1`, the inhibition reads like this: (PRVABC59, Concentration 49.5 uM, Number of replicates 2.0, Standard deviation 4.148081450793093 %) -4.56%; (PRVABC59, Concentration 99.01 uM, Number of replicates 2.0, Standard deviation 2.8220872377424997 %) -2.1%; (PRVABC59, Concentration 198.0 uM, Number of replicates 2.0, Standard deviation 5.644174285824181 %) -3.31%. For the compound `O=Cc1ccc(N2CCC(C(=O)Nc3ccc(F)cc3Br)CC2)cc1`, under setting [2], the inhibition is 20.8%. On the same count and under the same terms, the figure for `CCN(CCOc1ccccc1C)C(=O)C1CCN(c2ccc(C=O)cc2)CC1` is 25.1%.

With `O=C(c1cc(Cl)ccc1NS(=O)(=O)c1ccc(Oc2ccccc2Cl)cc1)N1CCCN(c2ccc(C(F)(F)F)cn2)CC1`, the inhibition under setting [1] worked out at 30%. Regarding `CCN1CCOC[C@H]1C(=O)Nc1cc(Cl)cc(C(=O)NC(C)(C)CO)c1`, the inhibition is, setting by setting: (PRVABC59, Concentration 49.5 uM, Number of replicates 2.0, Standard deviation 1.425535849610213 %) -1.8%; (PRVABC59, Concentration 99.01 uM, Number of replicates 2.0, Standard deviation 1.345541763339264 %) -2.76%; (PRVABC59, Concentration 198.0 uM, Number of replicates 2.0, Standard deviation 3.0049064318797343 %) -3.73%.
